Records with an inconclusive call do not appear. Where a call stands in place of a potency, no number is given. Activity calls are given as the source filed them. Calls follow the shape of the dose curve; as a rule, active = well fitted cell-killing curve with a large enough effect in the repeat runs; inconclusive = weak or mixed curves, or effect the other way; inactive = flat fitted curve, though single readings scatter.
Assay: cAMP Responsive Elements (CRE) small molecule agonists, cell-based qHTS assay: qHTS cell viability counter screen (AID 2060914); also: nearly all actives have a fitted effect of over 50% in size
Settings: CRE-bla HEK293T viability, CellTiter-Glo luminescence, 5 h; series mostly up to 92.4 µM
Method in brief: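 HEK 293T CRE-bla; DMEM + 10% dialyzed FBS, 25 mM HEPES; 18 h pre-incubation; compound 3 h, 37 °C/5% CO2; CellTiter-Glo added after reporter read; luminescence after 30 min RT.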

SMILES | Potency
Nc1cc(Cl)ccc1O | inactive
CC(C)[C@]12CC(=O)[C@H](C)[C@H]1C2 | inactive
CC1CCC(=O)O1 (stereo not given) | inactive
CNC | inactive
CC(c1ccc(O)cc1)(c1ccc(O)cc1)c1ccc(O)cc1 | inactive
CCCCCCC[CH2][Sn]([Cl])([Cl])[CH2]CCCCCCC | inactive
CC(C)(N)Cc1ccc(Cl)cc1 | inactive
CC(C)(O)c1cnn2c(-c3ccc(F)c(-c4c(F)cccc4C#N)c3)cnc2n1 | inactive
OCc1ccco1 | inactive
CCC1(C2=NCCN2)Cc2ccccc2O1 (stereo not given) | inactive
CCCCC(CC)COC(=O)c1c(Br)c(Br)c(Br)c(Br)c1C(=O)OCC(CC)CCCC (stereo not given) | inactive
CCCCCCCCCCCCN(C)C | inactive
ClCC(Cl)Cl | inactive
CCC(=O)C(CC(C)N(C)C)(c1ccccc1)c1ccccc1 (stereo not given) | inactive
O=C/C=C/c1ccccc1 | inactive
CCC(=O)O[C@H]1CC[C@H]2[C@@H]3CCC4=CC(=O)CC[C@]4(C)[C@H]3CC[C@]12C | inactive
COC(=O)c1cncn1C(C)c1ccccc1 (stereo not given) | inactive
CCCC[N+](=O)[O-] | inactive
NNC(=O)c1cccnc1 | inactive
CCN | inactive

SMILES | Potency
Clc1cnc(Oc2ccc(Oc3ncc(Cl)cc3Cl)cc2)c(Cl)c1 | inactive
O=[N+]([O-])c1cc([As](=O)(O)O)ccc1O | inactive
O=c1ssc(Cl)c1Cl | inactive
Clc1cccc(Cl)c1 | inactive
[C-]1=CC=CC1.[Cl][Zr+2][Cl].c1cc[cH-]c1 | inactive
O=C(NCNC(=O)NC1C(=O)NC(=O)N1CO)NC1C(=O)NC(=O)N1CO (stereo not given) | inactive
COP(=O)(OC)O/C(=C\Cl)c1cc(Cl)c(Cl)cc1Cl | inactive
Cc1c(Cl)c(=O)oc2cc(OP(=O)(OCCCl)OCCCl)ccc12 | inactive
S=C=S | inactive
O=C(N[C@H]1CN2CCC1CC2)c1cc2ccoc2cn1 | inactive
OC(Cc1ccccc1Cl)(Cn1[nH]cnc1=S)C1(Cl)CC1 (stereo not given) | inactive
Cl/C=C/CCl | inactive
CCCCS(=O)(=O)Cl | inactive
C#CCN1C(=O)COc2cc(F)c(N3C(=O)C4=C(CCCC4)C3=O)cc21 | inactive
Cc1cc(Cl)ccc1N | inactive
NC(=O)CCl | inactive
CCC(C)(C)c1ccc(O)cc1 | inactive
Cc1cc(Cl)ccc1N=CN(C)C | inactive
CN(C)CCC#N | inactive
O=NN1CCNCC1 | inactive
